Measured values from PubChem BioAssay AID1766 (National Center for Advancing Translational Sciences (NCATS), 2009).
In all, about 290,000 compounds went through this assay and fewer than 10 were called active. Another 3% or so got no clear call; they are omitted. The call rests on the fitted dose curve; in most records, active means well fitted curve in the direction sought with a large enough effect in the polarisation (not every such curve was filed as active); inconclusive means small, poorly fitted or top-dose-only effect, or effect the other way, or a change in a side signal; inactive means no such curve, though single readings can be large or run the other way; the % refers to the polarisation. A selection follows.

Assay: qHTS Assay for Inhibitors Targeting the Menin-MLL Interaction in MLL Related Leukemias: Competition With Fluorescein Labeled MLL-derived Peptide; further: % of control where 0% means no effect
Details: Fluorescence polarization, fluorescein-MLL peptide displacement from menin; series mostly up to 61.4 µM; FP activity change: at the top concentration
Excerpt: qHTS Assay for Inhibitors Targeting the Menin-MLL Interaction in MLL Related Leukemias NIH Chemical Genomics Center [NCGC] NIH Molecular Libraries Probe Centers Network [MLPCN] MLPCN Grant: MH084875-01A1 Assay Submitter (PI): Jolanta Grembecka, Tomasz Cierpicki, University of Virginia Translocations of the MLL (Mixed Lineage Leukemia) gene are frequently found in human leukemias affecting both children and adults. Fusion of MLL to one of more than 60 genes results in generation of oncogenic proteins upregulating Hox genes, which are vital to blood cell development. Patients harboring fusion of the MLL gene suffer from aggressive leukemias and respond poorly to available therapies. All of the oncogenic fusion proteins have a preserved N-terminal fragment of MLL that has been identified to interact with menin. It has been recently discovered that association with menin is critical to the leukemogenic activity of the MLL fusion oncoproteins. Selective targeting of the menin-MLL interaction could provide an attractive therapeutic approach to develop novel drugs for MLL-related leukemias. Small molecules blocking the menin-MLL interaction should reverse the oncogenic potential of MLL fusion proteins. We have developed and optimized a fluorescence polarization-based assay for the identification of Menin-MLL inhibitors. The assay was run employing two different MLL-derived peptides. The present assay uses a 12 amino acid peptide labeled with fluorescein at its N-terminus. This peptide consists of the menin high affinity binding motif from MLL and is potently bound by menin. Another peptide with a mutated sequence, labeled with Texas Red, was used in parallel as a less stringent screen for inhibitors.
The Menin protein, the MLL-wild type (w.t.) derived peptide (N-terminal 12 amino acids), the MLL-derived peptide labeled with Texas Red and the MLL-w.t. peptide labeled with Fluorescein were kindly supplied by laboratory of Dr. Jolanta Grembecka, University of Virginia. All protein and peptide solutions were stored in single use aliquots at -80C. The Eu3+ Cyrptate-conjugated mouse monoclonal antibody anti-6 Histidine (Eu3+-AB) and the Streptavidin-XL665 conjugate (XL665) were purchased from Cisbio International (Bedford, MA). All antibody and XL665 conjugate solution stocks were stored in single use aliquots at -20C. The Buffer components for all assays were purchased from Sigma-Aldrich (St. Louis, MO) and Invitrogen (Carlsbad, CA). FP Assay Reagents: 1. FP reaction buffer: 50 mM Tris-HCl pH 7.5, 50 mM NaCl, 1mM DTT. Before use, 0.05% BSA is added. 2. Menin protein, MLL-w.t. labeled with fluorescein, MLL-mutant peptide labeled with texas red. Stored in singe use aliquots at -80C. 3. MLL-w.t. unlabeled peptide as positive control: 10 uM final in FP buffer. FP Assay Procedure: 1. Prepare Menin at 200 nM, MLL-w.t.-fluorescein at 25 nM, and MLL-mutant-texas red at 50 nM mixture in FP buffer. 2. Prepare Menin at 200 nM, MLL-w.t.-fluorescein at 25 nM, MLL-mutant-texas red at 50 nM, and 10 uM MLL-w.t. unlabeled mixture in FP buffer. 3. Prepare MLL-w.t.-fluorescein at 25 nM and MLL-mutant-texas red at 50 nM mixture in FP buffer. 3. Dispense 4 ul per well of reagent in step 1 in columns 2, 4 - 48 in a black 1536 well plate, dispense 4 ul per well of reagents from steps 2 and 3 in columns 1 and 3 respectively. Incubate plate at ambient for 15 minutes. 4. Transfer 23 nl per well of compound to plate and incubate at ambient for 1 hr. 5. Read fluorescence polarization for each label using the PerkinElmer Envision. Envision protocol for fluorescein: FITC FP Dual Enh Mirror, Excitation filter 480, Emission filter (1) P-pol 535, Emission filter (2) S-pol 535 Envision protocol for texas red: FP Dual Enh Mirror, Excitation filter 555, Emission filter (1) P-pol 632, Emission filter (2) S-pol 632

FP activity change, inactive:
CC(C)(C)c1ccc(Cn2nnc3c(=O)[nH]c(C4CCCN(C(=O)c5ccco5)C4)nc32)cc1 (configuration not stated) 2.29%
C/C=C/C=N/NC(=O)c1ccncc1 -2.94%
CCC(=O)Nc1nc(C)c(C(=O)Nc2cccc(Cl)c2)s1 -0.766%
COC(=O)c1ccc(CN2C(=O)NC(c3ccccc3)(c3ccccc3)C2=O)o1 -3.74%
O=C(Nc1nnc(-c2ccccc2F)s1)c1ccccc1F 0.841%
S=c1[nH]c(-c2cccs2)cn1-c1ccccc1 -10%
Cc1ccc(-c2csc(N3CCN(c4cc5c(cc4Cl)nc(-c4ccncc4)n5CCOCCO)CC3)n2)cc1 -0.208%
CCOc1ccc(-n2c(SCC(=O)OC)nc3sc4c(c3c2=O)CCN(C)C4)cc1 6.86%
COC(=O)c1ccc(Nc2ncnc3sccc23)cc1 3.91%
Cc1ccc(NC(=O)Nc2cccnc2)cc1 -1.76%
Cc1ccc(N(Cc2ccccc2O)C(=O)c2ccccc2F)cc1 -5.27%
Cc1ccccc1NC(=S)NC(=O)Cc1ccc(Cl)cc1 -2.56%
O=C(NCCCO)c1cc2c([nH]c3ccccc32)c(-c2ccc(F)cc2)n1 -0.599%
Cc1cc(CNC(=O)C2CCC(=O)N(CCc3ccc(Cl)cc3)C2)no1 (configuration not stated) 4.02%
O=C1CCC([N+](=O)[O-])C(c2ccccc2Br)N1 (configuration not stated) -0.866%
CSc1nnc2ccc(-c3ccc(C)cc3)nn12 3.46%
Cc1ccc(C(=O)c2coc3ccc(O)c(CN(C)C)c23)cc1 -0.231%
CC1(C(=O)NCCc2c[nH]c3ccccc23)C=CC2(CCCCC2)N1C(=O)c1ccccc1 (configuration not stated) 0.914%
Cc1ccc(O)c(NC(=O)c2cc(-c3ccco3)on2)c1 11%
Cc1ccccc1NC(=O)CCOc1ccccc1 0.005%
Cc1ccc(SCC(CC(C)C)N2CCN(CCc3ccccc3)CCC2=O)cc1 (configuration not stated) 4.19%
NS(=O)(=O)c1ccc(CCNC(=O)c2nc(CS(=O)(=O)c3ccc(Cl)cc3)no2)cc1 -0.948%
O=C1CCN(Cc2ccccc2)CCN1[C@H](CSc1ccccc1)c1ccccc1 0.158%
CS(=O)(=O)N(CC(=O)N1CCCCCC1)c1cccc(Cl)c1Cl -2.08%
COc1ccc(NC(=O)N2CCCC2C(=O)NCc2ccccc2Cl)cc1 (configuration not stated) -7.57%
O=C(NCCCN1CCOCC1)C1CCCN(S(=O)(=O)N2CCCCC2)C1 (configuration not stated) 0.555%
Cc1cc(F)ccc1N1CCC(N2CCN(C)C(CCO)C2)CC1 (configuration not stated) -7.47%
Cc1cccc(C(=O)OC(C)CN2CCCC2)c1 (configuration not stated) 5.39%
Cc1cn([C@H]2CC(F)[C@@H](CO)O2)c(=O)[nH]c1=O (some centres not stated) -4.2%
CN1C(=O)CN2CCc3ccccc3C2c2cc(Cl)ccc21 (configuration not stated) -5.51%
C=C1C(=CC=C2CCC[C@@]3(C)[C@@H]2CC[C@H]3[C@H](C)CCCC(C)C)C[C@@H](O)C[C@@H]1O 9.09%
COc1ccc(NC2CCCN(C(=O)c3ccncc3)C2)cc1 (configuration not stated) -4.31%
COc1cccc(OCc2cc(C(=O)N3CCN(C(=O)c4ccco4)CC3)no2)c1 6.94%
Cc1ccc(-c2nc(-c3ccncc3)no2)c(C)c1 -1.78%
CN(Cc1ccccc1)C(=O)c1ccc(COc2ccccc2)cc1 -7.59%
COc1cccc(NC(=O)C2C(c3ccccc3)C2(Cl)Cl)c1 (configuration not stated) -0.0582%
CN(CCO)c1ccc(/C=N/Nc2nncc3ccccc23)cc1 -4.23%
CC(C)c1ccc(NC(=O)Cn2ncc3ccccc32)cc1 -5.91%
COc1ccc(-c2n[nH]c(C)c2-c2ccccc2OC)c(O)c1 -3.47%
CN(CCc1ccccc1)c1ccc([N+](=O)[O-])cn1 -0.677%
CC(C)(C)OC(=O)NC(Cc1ccccc1)C(=O)NC(CSC1CCCCO1)C(=O)NN (configuration not stated) -3.74%
CN(CC(=O)Nc1ccc(Cl)cc1)C(=O)CNC(=O)c1ccc2ccccc2c1 -0.426%
O=C(CCN1CCCO1)N1CCCC(N2CCN(c3cccc(C(F)(F)F)c3)CC2)C1 (configuration not stated) 3.51%
C/C(=N\NC(=O)c1ccoc1C)c1ccccc1O -0.0656%
CC(=O)Nc1ccc(NC(=O)CC2CCCC2)cc1 8.07%
COc1cccc2cc(C(N)=O)/c(=N\NC(=O)c3ccccc3)oc12 3.41%
COc1ccc(OC)c(/C(C)=N\NC(=O)c2cc3cc(Cl)ccc3n2C)c1 4.34%
CCCC[C@]12Cc3cc(OC)c(OC)cc3C(O1)C1=C(CC3(CCCCC3)OC1=O)O2 0.345% [at 11.7 µM]
O=C(COc1ccc(S(=O)(=O)Nc2cccc(C(F)(F)F)c2)cc1)N1CCOCC1 3.89%
O=C(CSc1nnnn1C1CCCC1)N1CCCCC1 0.177%
C[C@@H]1CC[C@@]2(OC1)O[C@H]1C[C@H]3[C@@H]4CC=C5C[C@@H](O)[C@H](O)C[C@]5(C)C4CC[C@]3(C)[C@H]1[C@@H]2C (some centres not stated) -14.6%
COc1c(O)c2c(=O)cc(OC)c3c4c(OC)cc(=O)c5c(O)c(OC)c6c(c(c1C[C@@](C)(O)[C@H]6C(C)=O)c23)c54 -8.66%
COCCNc1cc(-c2ccccc2)nc2cc(-c3cccc(F)c3)nn12 2.42%
COc1ccc(OC)c(NC(=O)CN(C)CCOc2ccc(Br)cc2)c1 -13.1%
CC(C)(c1ccccc1)c1ccc(OCCN2CCCC2)cc1 -1.58%
CCN(CC)c1ccc(/C=N/NC(=O)CNC(=O)c2cccs2)cc1 2.38%
O=C(Cc1cccs1)NCc1cccc(C(F)(F)F)c1 -0.128%
Cc1cc(S(=O)(=O)NCc2ccccn2)c(Cl)cc1Cl -0.167%
COc1ccccc1CNS(=O)(=O)c1ccc2c(c1)NC(=O)CS2 -0.943%
COc1ccc(CNS(=O)(=O)c2ccc(NC(=O)N3CCCCC3)cc2)cc1 -0.428%
Oc1ccc(-c2cccc(-c3ccc(O)cc3)c2)cc1 0.0539%
CCCn1c(=O)c(C(=O)Nc2cc(C)ccn2)c(O)c2ccccc21 1.11%
Cc1cccc(C)c1NC(=O)NC1=CCCN1C 0.307%
O=C(Nc1ccc(F)cc1)c1ccc(S(=O)(=O)NCc2cccnc2)cc1 -2.58%
CC(C)NC(=O)COCc1cc(-c2ccc3c(c2)OCO3)on1 1.18%
COc1ccc(/C=N/Nc2nc(-c3ccc(C)cc3)c(C#N)c(=O)[nH]2)cc1 4.62%
COc1ccc(NCCc2ccccn2)cc1 7.39%
COc1cc(Cl)ccc1OCc1cc(C(=O)N(C)CCc2c(C)n[nH]c2C)no1 5.22%
CCCCn1c(-c2cccc(C)c2)nc2cc3[nH]c(=O)c(C(C)C)nc3cc21 -1.86%
CCOc1ccc(N(C(=O)c2snc(C(N)=O)c2N)C(C(=O)NCC2CCCO2)c2c[nH]c3ccccc23)cc1 (configuration not stated) 0.995%
O=C1OC2(CCCCC2)CC2=C1C1O[C@](c3ccsc3)(Cc3ccccc31)O2 6.24% [at 11.7 µM]
O=C(c1noc2c1CCCC2)N1CCc2ccccc2C1 4.17%
O=C(Nc1ccc(Br)cc1F)C1CC(=O)N(C2CCCCC2)C1 (configuration not stated) -3.69%
O=C(Nc1cccc(Br)c1)c1ccc2snnc2c1 1.58%
CCn1nnnc1SCC(=O)Nc1ccc(N(C)C)cc1 7.93%
CC(C)CN(CC(C)C)C(=O)CN1c2cccc3cccc(c23)S1(=O)=O -0.109%
Cc1c(C)n(Cc2ccc(Cl)cc2)c2ccc(C(=O)NCCCN3CCOCC3)cc12 -1.82%
COc1ccc(/C=C/c2noc(-c3ccccc3OC(C)=O)n2)cc1 -1.92%
COc1ccc(C)cc1Nc1n[n+](-c2ccccc2)c(-c2cccc(Cl)c2Cl)s1 -4.87%
CN(Cc1ccccc1)C(=O)C1CCCN(c2ncnc3c2nc2n3CCCCC2)C1 (configuration not stated) 7.84%
C[n+]1cc(-c2ccccc2)oc1-c1ccccc1 2.02%
CS(=O)(=O)Nc1ccccc1N=C(c1ccccc1)c1ccccc1 -3.8%
O=S1(=O)CCOC[C@H](CC2CCCCC2)N1Cc1ccc(F)cc1 3.27%
Cc1cc(C)n2nc(CNS(=O)(=O)c3c(F)c(F)c(F)c(F)c3F)nc2n1 -0.766%
Cc1ccc(-c2ncc(Cl)cc2-c2ccc(S(C)(=O)=O)cc2)cn1 -0.497%
CCc1ccccc1NC(=S)Nc1cc(OC)c(NC(=O)C(C)C)cc1OC 2.06%
CC(=O)Oc1ccc(-c2cccc(C(=O)N3CCCCC3)c2)cc1 -1.05%
O=P(O)(O)OC[C@H](O)CO 1.8%
CCOCCCNC(=O)C1(O)c2cc(Br)ccc2NC(=O)N1c1ccc(C)c(C)c1 (configuration not stated) -1.16%
COC(=O)C1(C)NC(c2ccc(F)cc2)C2C(=O)N(c3ccccc3)C(=O)C21 (configuration not stated) 1.25%
Cc1cccc(OCCC(=O)Nc2ccccc2C(N)=O)c1 11.1%
COc1ccc2c(C(=O)c3ccc(C)cc3)n(CCC(N)=O)[n+]([O-])c2c1 -1.07%
Cc1ccc(N2CCN(C(=O)c3cccs3)CC2)c(C)c1 -3.88%
c1ccc(-c2ccc(OCCN3CCOCC3)cc2)cc1 -3.06%
COc1ccc(N(CC(=O)NCCSCc2cccc(Cl)c2)S(C)(=O)=O)cc1 -0.4%
COc1ccc(C(=O)O/N=C(\N)c2ccccn2)cc1[N+](=O)[O-] 2.14%
NS(=O)(=O)c1ccc2nc(NC(=O)C3=COCCO3)sc2c1 -3.94%
COc1ccc(N2CCN(C(=O)c3cccs3)CC2)cc1 -2.7%
CS(=O)(=O)N1CCCC(C(=O)Nc2ccccc2C(F)(F)F)C1 (configuration not stated) -2.75%
O=C(Nc1nnc(C2=COCCO2)o1)c1ccc([N+](=O)[O-])s1 -4.17%
CC1CCN(CC(O)COc2ccc(C(=O)c3ccccc3)cc2)CC1 (configuration not stated) -3.11%
CC(C)(O)c1ccccc1CC[C@H](SCC1(CC(=O)O)CC1)c1cccc(/C=C/c2ccc3ccc(Cl)cc3n2)c1 -1.58%
CCOc1ccc(CN2CCC(n3nccc3NC(=O)C3CC3)CC2)cc1CO 0.299%
COc1cc(/C=C/C(=O)O)cc(S(=O)(=O)Nc2ccccc2C(=O)NCCc2ccccc2)c1OC 3.17%
Cc1cc(=O)[nH]c(Nc2cccc(Br)c2)n1 0.992%
CCCc1cc(C(=O)Nc2ccc(Cl)cn2)cs1 -1.52%
Cc1ccc(S(=O)(=O)NCC2CCC(C(=O)N3CCOCC3)CC2)cc1 (configuration not stated) -11.9%
